Assay results as given in PubChem BioAssay AID1159580 (chemical genetic matrix, 2015).
Hit rate of the full screen: of about 5,500 compounds, about 2,000 (36%) were called active. About 18% were inconclusive and are not listed. Cut-off read from the data, not from the text of the source: active = normalized growth mostly below about 0.91 (no sharp cut-off); inconclusive = no clear call, values can overlap the other calls; inactive = mostly above about 0.92. Some of the results follow.

Assay: chemical genetic growth profiling, strain panel (AID 1159580);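 note: tested at 20 µM; growth read once vehicle control cultures reached saturation at 30 °C; 1 = growth at the plate median or of vehicle wells; lower values mean less growth of the strain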
Conditions: growth OD

Measured: normalized growth

COc1cc2c(cc1OC)C(=O)c1ccc(OC)c(OC)c1OCC(=O)C2
inactive: S. cerevisiae deletion strains, locus YAL013W, strain DEP1, active compounds read low 1.01 | S. cerevisiae deletion strains, locus YBR021W, strain FUR4, active compounds read low 1.08 | S. cerevisiae deletion strains, locus YBR229C, strain ROT2, active compounds read low 1.01 | S. cerevisiae deletion strains, locus YCL029C, strain bik1, active compounds read low 1.01 | S. cerevisiae deletion strains, locus YDL035C, strain GPR1, active compounds read low 1.05 | S. cerevisiae deletion strains, locus YDL074C, strain BRE1, active compounds read low 1.05 | S. cerevisiae deletion strains, locus YDL101C, strain DUN1, active compounds read low 0.993 | S. cerevisiae deletion strains, locus YDL185W, strain tfp1, active compounds read low 0.982 | S. cerevisiae deletion strains, locus YDL192W, strain arf1, active compounds read low 1.04 | S. cerevisiae deletion strains, locus YDR101C, strain arx1, active compounds read low 1.06 | S. cerevisiae deletion strains, locus YDR162C, strain NBP2, active compounds read low 1.04 | S. cerevisiae deletion strains, locus YDR318W, strain mcm21, active compounds read low 1.01 | S. cerevisiae deletion strains, locus YDR388W, active compounds read low 1.01 | S. cerevisiae deletion strains, locus YDR502C, strain sam2, active compounds read low 0.991 | S. cerevisiae deletion strains, locus YEL061C, strain CIN8, active compounds read low 1.01 | S. cerevisiae deletion strains, locus YER110C, active compounds read low 1.01 | S. cerevisiae deletion strains, locus YER155C, strain BEM2, active compounds read low 0.992 | S. cerevisiae deletion strains, locus YER167W, strain BCK2, active compounds read low 0.995 | S. cerevisiae deletion strains, locus YGL078C, strain dbp3, active compounds read low 0.963 | S. cerevisiae deletion strains, locus YGL086W, strain mad1, active compounds read low 1.02 | S. cerevisiae deletion strains, locus YGL248W, strain PDE1, active compounds read low 0.994 | S. cerevisiae deletion strains, locus YGR078C, strain PAC10, active compounds read low 1.02 | S. cerevisiae deletion strains, locus YGR135W, strain pre9, active compounds read low 0.968 | S. cerevisiae deletion strains, locus YGR252W, strain gcn5, active compounds read low 1.05 | S. cerevisiae deletion strains, locus YHR030C, strain SLT2, active compounds read low 1 | S. cerevisiae deletion strains, locus YHR079C, strain IRE1 (second series), active compounds read low 1 | S. cerevisiae deletion strains, locus YHR094C, strain hxt1, active compounds read low 0.991 | S. cerevisiae deletion strains, locus YHR129C, strain ARP1, active compounds read low 1 | S. cerevisiae deletion strains, locus YHR200W, strain rpn10, active compounds read low 1.02 | S. cerevisiae deletion strains, locus YIL066C, strain RNR3, active compounds read low 1.01 | S. cerevisiae deletion strains, locus YIL073C, strain SPO22, active compounds read low 0.954 | S. cerevisiae deletion strains, locus YIL125W, strain kgd1, active compounds read low 1.01 | S. cerevisiae deletion strains, locus YIR030C, strain dcg1, active compounds read low 1 | S. cerevisiae deletion strains, locus YJL095W, strain BCK1, active compounds read low 1.01 | S. cerevisiae deletion strains, locus YJL134W, strain LCB3, active compounds read low 1.01 | S. cerevisiae deletion strains, locus YJL168C, strain set2, active compounds read low 1 | S. cerevisiae deletion strains, locus YJL187C, strain SWE1 (second series), active compounds read low 1.01 | S. cerevisiae deletion strains, locus YJR043C, strain POL32, active compounds read low 1.09 | S. cerevisiae deletion strains, locus YJR075W, strain HOC1, active compounds read low 0.997 | S. cerevisiae deletion strains, locus YKL009W, strain mrt4, active compounds read low 1.01 | S. cerevisiae deletion strains, locus YKL068W, active compounds read low 0.988 | S. cerevisiae deletion strains, locus YKL085W, strain MDH1 (second series), active compounds read low 0.962 | S. cerevisiae deletion strains, locus YKL085W, strain MDH1, active compounds read low 0.962 | S. cerevisiae deletion strains, locus YKR001C, strain vps1, active compounds read low 1 | S. cerevisiae deletion strains, locus YLR039C, strain RIC1, active compounds read low 1.03 | S. cerevisiae deletion strains, locus YLR058C, strain SHM2, active compounds read low 1.01 | S. cerevisiae deletion strains, locus YLR102C, strain apc9, active compounds read low 1.01 | S. cerevisiae deletion strains, locus YLR262C, strain YPT6, active compounds read low 1 | S. cerevisiae deletion strains, locus YLR268W, strain sec22, active compounds read low 1 | S. cerevisiae deletion strains, locus YLR330W, strain CHS5, active compounds read low 1 | S. cerevisiae deletion strains, locus YLR342W, strain FKS1 (second series), active compounds read low 1.13 | S. cerevisiae deletion strains, locus YLR371W, strain rom2, active compounds read low 0.984 | S. cerevisiae deletion strains, locus YLR418C, strain cdc73, active compounds read low 1.01 | S. cerevisiae deletion strains, locus YML016C, strain PPZ1, active compounds read low 1.01 | S. cerevisiae deletion strains, locus YML032C, strain rad52, active compounds read low 1.03 | S. cerevisiae deletion strains, locus YML124C, strain tub3, active compounds read low 0.983 | S. cerevisiae deletion strains, locus YMR078C, strain ctf18, active compounds read low 1 | S. cerevisiae deletion strains, locus YMR223W, strain ubp8, active compounds read low 1.01 | S. cerevisiae deletion strains, locus YMR263W, strain SAP30, active compounds read low 0.993 | S. cerevisiae deletion strains, locus YMR307W, strain GAS1, active compounds read low 1.2 | S. cerevisiae deletion strains, locus YNL067W, strain RPL9B, active compounds read low 0.976 | S. cerevisiae deletion strains, locus YNL233W, strain BNI4, active compounds read low 1.01 | S. cerevisiae deletion strains, locus YNL250W, strain rad50, active compounds read low 0.936 | S. cerevisiae deletion strains, locus YNL271C, strain bni1, active compounds read low 0.976 | S. cerevisiae deletion strains, locus YNL298W, strain CLA4, active compounds read low 1 | S. cerevisiae deletion strains, locus YNL307C, strain MCK1, active compounds read low 0.988 | S. cerevisiae deletion strains, locus YNR052C, strain pop2, active compounds read low 0.996 | S. cerevisiae deletion strains, locus YOL006C, strain TOP1, active compounds read low 1.27 | S. cerevisiae deletion strains, locus YOL012C, strain htz1 0.675 | S. cerevisiae deletion strains, locus YOL147C, strain pex11, active compounds read low 1.01 | S. cerevisiae deletion strains, locus YOR061W, strain CKA2, active compounds read low 1.02 | S. cerevisiae deletion strains, locus YOR069W, strain VPS5, active compounds read low 1 | S. cerevisiae deletion strains, locus YOR136W, strain idh2, active compounds read low 1 | S. cerevisiae deletion strains, locus YOR144C, strain elg1, active compounds read low 1 | S. cerevisiae deletion strains, locus YOR184W, strain ser1, active compounds read low 1.07 | S. cerevisiae deletion strains, locus YOR316C, strain cot1, active compounds read low 0.99 | S. cerevisiae deletion strains, locus YPL055C, strain LGE1, active compounds read low 1.09 | S. cerevisiae deletion strains, locus YPR119W, strain clb2, active compounds read low 0.977 | S. cerevisiae deletion strains, locus YPR141C, strain kar3, active compounds read low 0.972 | S. cerevisiae deletion strains, locus YPR163C, strain tif3, active compounds read low 0.999 | S. cerevisiae deletion strains, locus YPR167C, strain met16, active compounds read low 0.99 | S. cerevisiae deletion strains, strain wtn01, active compounds read low 1.04 | S. cerevisiae strains, strain wild type, active compounds read low 1.04
